Measured values reported in PubChem BioAssay AID1159580 (chemical genetic matrix, 2015).
The whole screen tested about 5,500 compounds, of which about 2,000 (36%) were called active. About 18% were inconclusive and are not listed. Cut-off read from the data, not from the text of the source: active = normalized growth mostly below about 0.91 (no sharp cut-off); inconclusive = no clear call, values can overlap the other calls; inactive = mostly above about 0.92. Some of the results follow.

Test: chemical genetic growth profiling, strain panel (AID 1159580);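 note: tested at 20 µM; growth read once vehicle control cultures reached saturation at 30 °C; 1 = growth at the plate median or of vehicle wells; lower values mean less growth of the strain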
Settings: growth OD

Measured: normalized growth

CNC(=O)CSP(=S)(OC)OC
inactive: S. cerevisiae deletion strains, locus YJR075W, strain HOC1, stronger effect = lower value 1.02 | S. cerevisiae deletion strains, locus YKL009W, strain mrt4, stronger effect = lower value 1 | S. cerevisiae deletion strains, locus YKL068W, stronger effect = lower value 1.01 | S. cerevisiae deletion strains, locus YKL085W, strain MDH1 (second series), stronger effect = lower value 1.01 | S. cerevisiae deletion strains, locus YKL085W, strain MDH1, stronger effect = lower value 1.01 | S. cerevisiae deletion strains, locus YKL160W, strain elf1, stronger effect = lower value 1.01 | S. cerevisiae deletion strains, locus YKL190W, strain CNB1, stronger effect = lower value 0.979 | S. cerevisiae deletion strains, locus YKR001C, strain vps1, stronger effect = lower value 1.02 | S. cerevisiae deletion strains, locus YKR026C, strain gcn3, stronger effect = lower value 1.01 | S. cerevisiae deletion strains, locus YKR091W, strain srl3, stronger effect = lower value 1.02 | S. cerevisiae deletion strains, locus YLL001W, strain dnm1, stronger effect = lower value 1.01 | S. cerevisiae deletion strains, locus YLL026W, stronger effect = lower value 1.02 | S. cerevisiae deletion strains, locus YLL041C, strain sdh2, stronger effect = lower value 1.03 | S. cerevisiae deletion strains, locus YLR027C, strain aat2, stronger effect = lower value 1.01 | S. cerevisiae deletion strains, locus YLR039C, strain RIC1, stronger effect = lower value 0.993 | S. cerevisiae deletion strains, locus YLR058C, strain SHM2, stronger effect = lower value 1.01 | S. cerevisiae deletion strains, locus YLR102C, strain apc9, stronger effect = lower value 1.02 | S. cerevisiae deletion strains, locus YLR113W, strain HOG1, stronger effect = lower value 0.997 | S. cerevisiae deletion strains, locus YLR221C, strain rsa3, stronger effect = lower value 1.03 | S. cerevisiae deletion strains, locus YLR258W, strain gsy2, stronger effect = lower value 1.03 | S. cerevisiae deletion strains, locus YLR262C, strain YPT6 (second series), stronger effect = lower value 1.05 | S. cerevisiae deletion strains, locus YLR262C, strain YPT6, stronger effect = lower value 0.999 | S. cerevisiae deletion strains, locus YLR268W, strain sec22, stronger effect = lower value 1.01 | S. cerevisiae deletion strains, locus YLR320W, strain mms22, stronger effect = lower value 1.02 | S. cerevisiae deletion strains, locus YLR330W, strain CHS5, stronger effect = lower value 1.01 | S. cerevisiae deletion strains, locus YLR342W, strain FKS1 (second series), stronger effect = lower value 1.04 | S. cerevisiae deletion strains, locus YLR342W, strain FKS1, stronger effect = lower value 1.02 | S. cerevisiae deletion strains, locus YLR357W, strain rsc2, stronger effect = lower value 0.986 | S. cerevisiae deletion strains, locus YLR370C, strain arc18, stronger effect = lower value 1.03 | S. cerevisiae deletion strains, locus YLR371W, strain rom2, stronger effect = lower value 1.02 | S. cerevisiae deletion strains, locus YLR384C, strain iki3, stronger effect = lower value 1.04 | S. cerevisiae deletion strains, locus YLR418C, strain cdc73, stronger effect = lower value 1.01 | S. cerevisiae deletion strains, locus YML016C, strain PPZ1, stronger effect = lower value 1 | S. cerevisiae deletion strains, locus YML032C, strain rad52, stronger effect = lower value 1.03 | S. cerevisiae deletion strains, locus YML120C, strain ndi1, stronger effect = lower value 1.02 | S. cerevisiae deletion strains, locus YML124C, strain tub3, stronger effect = lower value 1.02 | S. cerevisiae deletion strains, locus YMR058W, strain fet3, stronger effect = lower value 1.01 | S. cerevisiae deletion strains, locus YMR078C, strain ctf18, stronger effect = lower value 1.02 | S. cerevisiae deletion strains, locus YMR125W, strain sto1, stronger effect = lower value 1.02 | S. cerevisiae deletion strains, locus YMR129W, stronger effect = lower value 1.01 | S. cerevisiae deletion strains, locus YMR205C, strain PFK2, stronger effect = lower value 1.01 | S. cerevisiae deletion strains, locus YMR223W, strain ubp8, stronger effect = lower value 1.02 | S. cerevisiae deletion strains, locus YMR231W, strain pep5, stronger effect = lower value 1.01 | S. cerevisiae deletion strains, locus YMR263W, strain SAP30, stronger effect = lower value 1.02 | S. cerevisiae deletion strains, locus YMR307W, strain GAS1, stronger effect = lower value 1.03 | S. cerevisiae deletion strains, locus YNL067W, strain RPL9B, stronger effect = lower value 1.01 | S. cerevisiae deletion strains, locus YNL071W, strain lat1, stronger effect = lower value 1 | S. cerevisiae deletion strains, locus YNL128W, strain TEP1, stronger effect = lower value 1.01 | S. cerevisiae deletion strains, locus YNL153C, strain GIM3, stronger effect = lower value 1.01 | S. cerevisiae deletion strains, locus YNL183C, strain NPR1, stronger effect = lower value 0.982 | S. cerevisiae deletion strains, locus YNL209W, strain ssb2, stronger effect = lower value 0.999 | S. cerevisiae deletion strains, locus YNL233W, strain BNI4, stronger effect = lower value 0.991 | S. cerevisiae deletion strains, locus YNL248C, strain rpa49, stronger effect = lower value 1.02 | S. cerevisiae deletion strains, locus YNL250W, strain rad50, stronger effect = lower value 1.02 | S. cerevisiae deletion strains, locus YNL271C, strain bni1, stronger effect = lower value 1.02 | S. cerevisiae deletion strains, locus YNL298W, strain CLA4, stronger effect = lower value 1.02 | S. cerevisiae deletion strains, locus YNL307C, strain MCK1, stronger effect = lower value 1.04 | S. cerevisiae deletion strains, locus YNL322C, strain KRE1 (second series), stronger effect = lower value 1 | S. cerevisiae deletion strains, locus YNL322C, strain KRE1, stronger effect = lower value 1.01 | S. cerevisiae deletion strains, locus YNR049C, strain mso1, stronger effect = lower value 1.02 | S. cerevisiae deletion strains, locus YNR052C, strain pop2, stronger effect = lower value 1.02 | S. cerevisiae deletion strains, locus YOL006C, strain TOP1, stronger effect = lower value 1.05 | S. cerevisiae deletion strains, locus YOL012C, strain htz1 1.12 | S. cerevisiae deletion strains, locus YOL147C, strain pex11, stronger effect = lower value 1.01 | S. cerevisiae deletion strains, locus YOR001W, strain rrp6, stronger effect = lower value 1.02 | S. cerevisiae deletion strains, locus YOR061W, strain CKA2, stronger effect = lower value 1.01 | S. cerevisiae deletion strains, locus YOR069W, strain VPS5, stronger effect = lower value 1 | S. cerevisiae deletion strains, locus YOR070C, strain gyp1, stronger effect = lower value 1.02 | S. cerevisiae deletion strains, locus YOR080W, strain dia2, stronger effect = lower value 1.02 | S. cerevisiae deletion strains, locus YOR083W, strain WHI5, stronger effect = lower value 1.01 | S. cerevisiae deletion strains, locus YOR106W, strain vam3, stronger effect = lower value 1.01 | S. cerevisiae deletion strains, locus YOR136W, strain idh2, stronger effect = lower value 1.01 | S. cerevisiae deletion strains, locus YOR144C, strain elg1, stronger effect = lower value 1.02 | S. cerevisiae deletion strains, locus YOR184W, strain ser1, stronger effect = lower value 1.04 | S. cerevisiae deletion strains, locus YOR231W, strain MKK1, stronger effect = lower value 1.04 | S. cerevisiae deletion strains, locus YOR265W, strain rbl2, stronger effect = lower value 1.03 | S. cerevisiae deletion strains, locus YOR270C, strain vph1, stronger effect = lower value 1.05 | S. cerevisiae deletion strains, locus YOR290C, strain snf2, stronger effect = lower value 1.03 | S. cerevisiae deletion strains, locus YOR316C, strain cot1, stronger effect = lower value 1.03 | S. cerevisiae deletion strains, locus YPL051W, strain arl3, stronger effect = lower value 1.01 | S. cerevisiae deletion strains, locus YPL055C, strain LGE1, stronger effect = lower value 1 | S. cerevisiae deletion strains, locus YPL078C, strain atp4, stronger effect = lower value 1.01 | S. cerevisiae deletion strains, locus YPL106C, strain sse1, stronger effect = lower value 1 | S. cerevisiae deletion strains, locus YPL240C, strain hsp82, stronger effect = lower value 1.02 | S. cerevisiae deletion strains, locus YPL241C, strain CIN2, stronger effect = lower value 1.02 | S. cerevisiae deletion strains, locus YPL256C, strain CLN2, stronger effect = lower value 1.05 | S. cerevisiae deletion strains, locus YPR119W, strain clb2, stronger effect = lower value 1.02 | S. cerevisiae deletion strains, locus YPR141C, strain kar3, stronger effect = lower value 1.02 | S. cerevisiae deletion strains, locus YPR163C, strain tif3, stronger effect = lower value 1.02 | S. cerevisiae deletion strains, locus YPR167C, strain met16, stronger effect = lower value 1.02 | S. cerevisiae deletion strains, strain wtn01, stronger effect = lower value 1.02 | S. cerevisiae strains, strain wild type, stronger effect = lower value 1.02
